Measured values published in PubChem BioAssay (NCATS).
Inconclusive results are not listed. The source made the active and inactive calls. Calls come from the whole dose curve; as a rule, active = well fitted curve in the direction sought with a large enough effect; inconclusive = small, poorly fitted or top-dose-only effect, or another doubt; inactive = no such curve, though single readings can be large; an effect the other way counts as inactive or inconclusive.

Tests used:
[1] = qHTS of pediatric cancer cell lines to identify multiple opportunities for drug repurposing: Confirmatory screen for NB-EBc1 cells (AID 1347115);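 note: cells exposed to compound for 48 h before the viability read; nearly all actives have a fitted effect of over 45% in size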; note: potency is the fitted concentration of half-maximal effect
Outline: (§1)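 Viability after 48 h compound treatment at 37C, 500-1,000 cells/well, read as ATP luminescence with CellTiter-Glo. Primary screens used 11-point (MIPE, 0.78 nM-46 µM) or 8-point (NPC, 0.59 nM-46 µM) final concentrations; follow-up screens used 11-point dilutions.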

[2] = qHTS of pediatric cancer cell lines to identify multiple opportunities for drug repurposing: Confirmatory screen for SJ-GBM2 cells (AID 1347116); note: nearly all actives have a fitted effect of over 60% in size; note: potency is the fitted concentration of half-maximal effect
Outline: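 Viability measured as metabolically active cells via CellTiter-Glo luminescence following 48 hours of compound exposure, 11-point dilutions in confirmatory testing. 500-1,000 cells/well plated 5 hours before dosing; controls were DMSO and 2.3 µM bortezomib.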

[3] = qHTS of pediatric cancer cell lines to identify multiple opportunities for drug repurposing: Confirmatory screen for BT-37 cells (AID 1347117); note: nearly all actives have a fitted effect of over 55% in size; note: potency is the fitted concentration of half-maximal effect
Outline: as §1

[4] = qHTS of pediatric cancer cell lines to identify multiple opportunities for drug repurposing: Confirmatory screen for TC32 cells (AID 1347118);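 note: cells exposed to compound for 48 h before the read; nearly all actives have a fitted effect of over 65% in size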; note: potency is the fitted concentration of half-maximal effect
Outline: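 Luminescent ATP read-out (CellTiter-Glo) of metabolically active TC32 cells after 48 h exposure. Concentration-response curves came from 11-point (MIPE, 0.78 nM–46 µM) or 8-point (NPC, 0.59 nM–46 µM) primary titrations; follow-up used 11 points.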

[5] = qHTS of pediatric cancer cell lines to identify multiple opportunities for drug repurposing: Confirmatory screen for MG 63 (6-TG R) cells (AID 1347119); note: nearly all actives have a fitted effect of over 55% in size; note: potency is the fitted concentration of half-maximal effect
Outline: as §1

[6] = qHTS of pediatric cancer cell lines to identify multiple opportunities for drug repurposing: Confirmatory screen for control Hh wild type fibroblast cells (AID 1347121); note: nearly all actives have a fitted effect of over 70% in size; note: potency is the fitted concentration of half-maximal effect
Outline: as §1

[7] = qHTS of pediatric cancer cell lines to identify multiple opportunities for drug repurposing: Confirmatory screen for U-2 OS cells (AID 1347122); note: nearly all actives have a fitted effect of over 65% in size; note: potency is the fitted concentration of half-maximal effect
Outline: as §1

[8] = qHTS of pediatric cancer cell lines to identify multiple opportunities for drug repurposing: Confirmatory screen for Rh41 cells (AID 1347123);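 note: 48 h compound exposure; nearly all actives have a fitted effect of over 60% in size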; note: potency is the fitted concentration of half-maximal effect
Outline: as §1

[9] = qHTS of pediatric cancer cell lines to identify multiple opportunities for drug repurposing: Confirmatory screen for Rh18 cells (AID 1347125); note: nearly all actives have a fitted effect of over 55% in size; note: potency is the fitted concentration of half-maximal effect
Outline: as §1

[10] = qHTS of pediatric cancer cell lines to identify multiple opportunities for drug repurposing: Confirmatory screen for Rh30 cells (AID 1347126); note: nearly all actives have a fitted effect of over 55% in size; note: potency is the fitted concentration of half-maximal effect
Outline: as §1

[11] = qHTS of pediatric cancer cell lines to identify multiple opportunities for drug repurposing: Confirmatory screen for OHS-50 cells (AID 1347128); note: potency is the fitted concentration of half-maximal effect
Outline: as §1

[12] = qHTS of pediatric cancer cell lines to identify multiple opportunities for drug repurposing: Confirmatory screen for SK-N-SH cells (AID 1347129);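 note: cells exposed to compound for 48 h before viability read; nearly all actives have a fitted effect of over 60% in size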; note: potency is the fitted concentration of half-maximal effect
Outline: as §1

[13] = molecular target: N-terminal Xaa-Pro-Lys N-methyltransferase 1 (Homo sapiens) (UniProt Q9BV86); assay: qHTS Assay for Inhibitors of N-terminal methyltransferase 1 (NTMT1): LOPAC validation of the NTMT1 SAHH-coupled ThioGlo3 Assay (AID 1347143);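 note: SAH from peptide methylation measured as thiol fluorescence via SAHH coupling and ThioGlo3; nearly all actives have a fitted effect of over 70% in size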; note: potency is the fitted concentration of half-maximal effect
Chain of N-terminal Xaa-Pro-Lys N-methyltransferase 1 (Homo sapiens) (Q9BV86 whole entry, looked up): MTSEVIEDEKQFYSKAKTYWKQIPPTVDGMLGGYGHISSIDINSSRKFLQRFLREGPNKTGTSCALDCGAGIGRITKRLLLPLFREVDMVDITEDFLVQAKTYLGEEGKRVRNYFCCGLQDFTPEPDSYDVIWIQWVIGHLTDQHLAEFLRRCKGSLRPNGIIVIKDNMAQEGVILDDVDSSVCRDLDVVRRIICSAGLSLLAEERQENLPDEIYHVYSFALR
Outline: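 Steps: dispense 125nM NTMT1; pin-transfer test compounds at several concentrations, with 1uM RCC1-6 peptide as control; incubate 1 min; start with reagent holding 100uM SAM, 10uM SAHH, 15uM ThioGlo3; read at 0 and 30 min.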

[14] = system: Zika virus NS2B-NS3 protease (unlinked); assay: Optimization of GU AMC qHTS for Zika virus inhibitors: Unlinked NS2B-NS3 protease assay (AID 1347151); note: nearly all actives have a fitted effect of over 80% in size; note: potency is the fitted concentration of half-maximal effect
Outline: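 In this qHTS, compounds acted on 25 nM unlinked Zika NS2B–NS3 in pH 8.0 Tris/Tween buffer. Cleavage of an AMC peptide ran 15 min at room temperature, to about 20% conversion.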

[15] = system: Zika virus NS2B-NS3 protease; assay: Primary screen GU AMC qHTS for Zika virus inhibitors (AID 1347154); note: nearly all actives have a fitted effect of over 70% in size
Outline: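 Unlinked Zika NS2B hydrophilic domain–NS3 protease complex at 25 nM in 10 mM Tris-HCl pH 8.0, 0.01% Tween 20, with an AMC peptide substrate. Fluorescence change (340/450 nm) over 15 min at room temperature, normalized to controls, fitted to 4-parameter Hill.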

Furin (Homo sapiens) = Furin (Homo sapiens) (UniProt P09958); assay: Furin counterscreen qHTS for Zika virus inhibitors (AID 1347149); note: nearly all actives have a fitted effect of over 70% in size; note: potency is the fitted concentration of half-maximal effect
Chain of Furin (Homo sapiens) (P09958 whole entry, looked up): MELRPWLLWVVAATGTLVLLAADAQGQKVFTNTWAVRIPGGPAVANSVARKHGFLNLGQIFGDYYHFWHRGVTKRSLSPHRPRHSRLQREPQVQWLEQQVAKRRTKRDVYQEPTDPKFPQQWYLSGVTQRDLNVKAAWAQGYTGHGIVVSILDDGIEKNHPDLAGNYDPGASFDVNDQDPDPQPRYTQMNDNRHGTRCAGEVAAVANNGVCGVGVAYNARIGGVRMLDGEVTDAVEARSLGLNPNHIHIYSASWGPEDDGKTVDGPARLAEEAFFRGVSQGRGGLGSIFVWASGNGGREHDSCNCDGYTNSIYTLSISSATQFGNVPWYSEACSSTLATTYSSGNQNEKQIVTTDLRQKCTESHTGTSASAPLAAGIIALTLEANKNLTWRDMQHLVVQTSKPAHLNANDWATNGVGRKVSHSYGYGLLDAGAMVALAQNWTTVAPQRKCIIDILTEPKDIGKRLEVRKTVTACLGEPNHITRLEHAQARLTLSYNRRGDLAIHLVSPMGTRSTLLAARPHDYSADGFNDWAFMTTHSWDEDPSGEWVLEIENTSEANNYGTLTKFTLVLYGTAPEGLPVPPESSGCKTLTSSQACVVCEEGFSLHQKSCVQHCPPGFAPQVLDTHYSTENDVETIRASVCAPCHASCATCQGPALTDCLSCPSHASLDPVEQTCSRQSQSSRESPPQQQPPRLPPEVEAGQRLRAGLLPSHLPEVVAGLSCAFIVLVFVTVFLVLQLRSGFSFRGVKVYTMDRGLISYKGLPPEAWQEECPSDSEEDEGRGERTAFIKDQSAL
Outline: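 Counterscreen measures cleavage of 2 microM BOC-RVRR-AMC, below its ~15 microM Km, by 5 nM full-length human furin at pH 7.0 after a 15-min compound preincubation. Inhibition derives from the 15-min fluorescence increase at 37C.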

[16] = system: Zika virus NS2B-NS3 protease (unlinked complex); assay: Confirmatory screen GU AMC qHTS for Zika virus inhibitors (AID 1347153); note: nearly all actives have a fitted effect of over 70% in size
Outline: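 Compounds were preincubated 15 min at room temperature with 25 nM noncovalent NS2B-NS3 protease at pH 8.0; AMC substrate added at 10 microM and 15-min fluorescence gain (340/450 nm) converted to percent inhibition, fitted 4-parameter.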

[17] = system: Zika virus NS2B-NS3 protease (linked construct); assay: Confirmatory screen NINDS AMC qHTS for Zika virus inhibitors (AID 1347152)
Outline: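 Concentration-response confirmation used the NINDS linked protease (NS2B hydrophilic domain joined to NS3 protease domain), 1 nM, with a 15-min compound preincubation. Substrate, Nle-KRR-AMC at 10 microM, was read by UV fluorescence before and after 15 min.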

Measured: Potency

CC[C@@]1(O)C(=O)OCc2c1cc1n(c2=O)Cc2cc3c(CN(C)C)c(O)ccc3nc2-1
inactive: [6] | [13] | [14] | [15]
active: [1] 0.0928 µM | [2] 1.31 µM | [3] 0.117 µM | [4] 0.0585 µM | [5] 0.329 µM | [7] 10.4 µM | [8] 3.69 µM | [9] 5.22 µM | [10] 2.93 µM | [11] 0.329 µM | [12] 6.62 µM

CC(C)C(=O)Nc1ccc([N+](=O)[O-])c(C(F)(F)F)c1
inactive: [1] | [6] | [12] | [14] | [15]

CN(C)CCCN1c2ccccc2CCc2ccc(Cl)cc21
inactive: [1] | [2] | [4] | [6] | [14] | [15]
active: [8] 10.4 µM

CC(=O)OCC(CCn1cnc2cnc(N)nc21)COC(C)=O
active: [13] 56.2 µM | [14] 26.7 µM

CC(C)NCC(O)c1ccc(O)c(O)c1 (configuration not stated)
active: [3] 5.22 µM | [7] 7.37 µM
inactive: [1] | [6] | [12] | [14] | [15]

CN(Cc1cnc2nc(N)nc(N)c2n1)c1ccc(C(=O)N[C@@H](CCC(=O)O)C(=O)O)cc1
active: [4] 0.0369 µM | [11] 0.0131 µM | [13] 79.4 µM | Furin (Homo sapiens) 19.1 µM | [14] 21.2 µM
inactive: [5] | [6] | [9] | [10] | [12] | [16]

NC(=O)NO
active: [4] 20.8 µM | [7] 23.3 µM
not listed: [2] | [10] | [12] | Furin (Homo sapiens) | [16] | [17]
inactive: all other assays above

CC(CCc1ccc(O)cc1)NCCc1ccc(O)c(O)c1 (configuration not stated)
inactive: [5] | [6] | [7] | [8] | [9] | [10] | [12] | [14] | [15]
active: [1] 5.85 µM | [4] 20.8 µM

CC#C[C@]1(O)CC[C@H]2[C@@H]3CCC4=CC(=O)CCC4=C3[C@@H](c3ccc(N(C)C)cc3)C[C@@]21C
active: [4] 18.5 µM | [8] 23.3 µM | [13] 11.2 µM
inactive: [1] | [2] | [5] | [6] | [14] | [15]

CCOC(=O)Nc1ccc(NCc2ccc(F)cc2)nc1N
active: [13] 50.1 µM | [14] 23.8 µM
inactive: [17] | [16]

CS(=O)(=O)Nc1ccc([N+](=O)[O-])cc1Oc1ccccc1
inactive: [6] | [7] | [9] | [10] | [11] | [14] | [15]
active: [5] 16.5 µM | [8] 18.5 µM

CCCCc1oc2ccccc2c1C(=O)c1cc(I)c(OCCN(CC)CC)c(I)c1
active: [1] 56.2 µM | [2] 79.4 µM | [3] 50.1 µM | [4] 28.2 µM | [5] 39.8 µM | [6] 70.8 µM | [7] 28.2 µM | [8] 17.8 µM | [9] 50.1 µM | [10] 56.2 µM | [11] 44.7 µM | [12] 56.2 µM
inactive: [15]

CC(COc1ccccc1)N(CCCl)Cc1ccccc1 (configuration not stated)
inactive: [7] | [15]
active: [3] 18.5 µM | [4] 7.37 µM | [8] 13.1 µM | [9] 18.5 µM | [10] 16.5 µM

CC(C)(C)C(=O)Oc1ccc(S(=O)(=O)Nc2ccccc2C(=O)NCC(=O)O)cc1
inactive: [13] | Furin (Homo sapiens) | [17] | [16] | [15]

CCC1(c2ccccc2)C(=O)NCNC1=O
not listed: [4] | Furin (Homo sapiens) | [16] | [17]
inactive: all other assays above

CS(=O)(=O)CCNCc1ccc(-c2ccc3ncnc(Nc4ccc(OCc5cccc(F)c5)c(Cl)c4)c3c2)o1
inactive: [1]
active: [7] 20.8 µM | [8] 8.27 µM | [9] 14.7 µM | [10] 14.7 µM | [12] 23.5 µM

CCOC(=O)c1ncn2c1CN(C)C(=O)c1cc(F)ccc1-2
inactive: [13] | [14] | [15]

CCN1CCCC1CNC(=O)c1cc(S(=O)(=O)CC)c(N)cc1OC (configuration not stated)
inactive: [13] | [14] | [15]

O=C(C1CCCCC1)N1CC(=O)N2CCc3ccccc3C2C1 (configuration not stated)
inactive: [13] | [14] | [15]

CCc1cccc2c3c([nH]c12)C(CC)(CC(=O)O)OCC3 (configuration not stated)
inactive: [13] | [14] | [15]

Cc1cc(C(C)(C)C)cc(C)c1CC1=NCCN1
inactive: [13] | [14] | [15]
